D2 PAM-1: positively modulates the human D2 dopamine receptor allosterically; P14416; HEK293 T-REx D2, calcium flux, EC20 dopamine potentiation; potentiation, % at 10 µM; 340,000 compounds, 0.34% hits; AID 485347;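 active = potentiation over 3 SD above the plate norm, cut at about 30% in these data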
Target sequence (P14416 whole entry, looked up): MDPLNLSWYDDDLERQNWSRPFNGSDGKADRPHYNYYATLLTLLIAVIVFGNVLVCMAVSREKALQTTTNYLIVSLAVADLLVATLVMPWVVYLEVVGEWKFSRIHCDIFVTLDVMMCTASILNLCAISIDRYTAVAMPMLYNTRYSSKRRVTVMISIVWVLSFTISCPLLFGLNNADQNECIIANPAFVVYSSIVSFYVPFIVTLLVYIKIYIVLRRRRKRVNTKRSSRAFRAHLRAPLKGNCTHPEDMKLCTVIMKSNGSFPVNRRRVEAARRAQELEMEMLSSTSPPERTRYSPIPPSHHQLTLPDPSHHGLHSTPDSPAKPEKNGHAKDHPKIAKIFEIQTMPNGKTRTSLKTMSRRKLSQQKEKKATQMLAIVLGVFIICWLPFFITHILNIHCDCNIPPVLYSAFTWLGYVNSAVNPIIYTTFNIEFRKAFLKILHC
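Calcium flux readout, no-wash dye, 1 read/s. Inducible HEK293 Trex D2 line, overnight 30 C. Compound alone 180 s (agonist flags), then EC20 dopamine, another 180 s to score potentiation.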
D2 PAM-2: positive allosteric modulators of human D2 dopamine receptor | P14416 | potentiation, % (concentration not given with the values) | DiscoveRx D2 beta-arrestin cells, luminescence, 90 min; 100% = 57 uM dopamine signal | 360,000 compounds, 0.23% hits; in the data active = potentiation above about 50%
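D2 cells co-treated with compound plus 50 nM dopamine (EC20) for 90 min at 37 deg C to detect potentiation. Beta-arrestin recruitment was read as enzyme-fragment luminescence after 1 h at ambient temperature. Full response was set by 57 uM dopamine.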
D2 antagonist: antagonizes the human D2 dopamine receptor. HEK293 TREx D2 cells, calcium flux, dopamine EC80. 340,000 compounds, 2% hits. P14416. AID 485344. inhibition, % at 10 µM; in the data active = inhibition above about 30%; inactive = below that, where a call was filed
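Inhibition of EC80 dopamine-driven calcium flux, recorded kinetically, defines activity here; cells are a tetracycline-induced HEK293 T-REx line expressing force-coupled D2.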
D2 ag-1: activates the human D2 dopamine receptor | DiscoveRx PathHunter D2 beta-arrestin, luminescence, 90 min; 100% = 57 uM dopamine signal | activation, % (concentration not given with the values) | 360,000 compounds, 0.084% hits; in the data active = activation above about 40%
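Agonist mode: compounds alone added to overnight-plated D2 PathHunter cells for 90 min at 37 C, with 57 uM final dopamine (EC100) defining full response. Beta-arrestin recruitment detected by chemiluminescent reagent, read after 1 h at ambient temperature.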
D2 ag-2: activates the human D2 dopamine receptor | P14416 | HEK293 T-REx D2 cells, calcium flux agonist mode | activation, % at 2 µM | 340,000 compounds, 0.53% hits;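 active = activation over 3 SD above normal in the single-dose calcium agonist read, cut at about 30% in these data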
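Calcium-flux readout, 1 cycle/sec over 180 s following compound pin transfer, in inducible HEK293 Trex D2 cells (force-coupled); dopamine controls included. Positive calcium responses during this window marked compounds as potential agonists.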
Large screens that a line does not name were inactive. In the library only some 2.4% were active in any assay of this set; here they are far more common.

COc1ccc(NC(=S)N2CCC(N(C)CC3CCCO3)CC2)cc1 (stereo not drawn)	D2 antagonist 30
CCc1ccc(-c2nc(CS(=O)CC(=O)NCc3ccco3)c(C)o2)cc1 (stereo not drawn)	D2 PAM-1 73
CCOc1ccc(OCC)c(NC(=O)CSc2nnnn2CC)c1	D2 PAM-1 32.2
Cc1cc(=O)oc2cc(OC(=O)c3cncc(Br)c3)ccc12	D2 antagonist 31
Cc1cc(C(=O)COC(=O)c2ccc3c(c2)NC(=O)CS3)c(C)n1CCc1ccc(Cl)cc1	D2 antagonist 63.4
CCn1cc(C(=O)NCc2ccccc2OC)c(=O)c2cc(S(=O)(=O)N3CCCCCC3)ccc21	none (no result: D2 PAM-2, D2 antagonist, D2 ag-1)
COC1CCCN(C(=O)c2ccc3oc(Cc4ccc(Cl)cc4)nc3c2)C1 (stereo not drawn)	D2 antagonist 31
CCOc1cc(CNc2ccc(O)cc2)ccc1OCc1ccc(Cl)cc1Cl	D2 PAM-2 96, D2 ag-1 44
CC1(C)Oc2ccc3ccc(=O)oc3c2C(N2CCCCC2)C1O (stereo not drawn)	none
COc1ccc(NC(=O)c2nn(C)c3c2CS(=O)(=O)c2ccccc2-3)cc1	D2 PAM-1 36.5
CC1(C)CC(=O)CC2(C1)NCC(c1ccccc1)c1c2[nH]c2ccccc12 (stereo not drawn)	D2 antagonist 31.4
CC1=C(C(=O)OCc2ccc3c(c2)OCO3)C(c2ccccc2)NC(=O)N1 (stereo not drawn)	D2 PAM-2 53, D2 antagonist 45, D2 ag-1 inconclusive
COc1ccccc1OCc1ccc(C(=O)N/N=C/c2ccco2)cc1	D2 antagonist 44
COc1ccccc1NC(=O)c1cccc(S(=O)(=O)N2CCN(Cc3ccccc3)CC2)c1	none
Cn1c(CCC(N)=O)nnc1SCC(=O)Nc1ccccc1C(=O)NC1CC1	D2 antagonist 31.4
CCN(CC)S(=O)(=O)c1cccc(-c2nnc(SCC(=O)c3cc(C)n(C4CC4)c3C)o2)c1	none
O=C(O)CCS(=O)(=O)c1cccc2cccnc12	D2 antagonist 31
CCC(C)NC(=O)CCc1c(C)nc2cc(-c3ccc(OC)cc3OC)nn2c1C (stereo not drawn)	none (no result: D2 PAM-2, D2 antagonist, D2 ag-1)
CCOC(=O)Cn1cnc2c(nnn2-c2cccc(OC)c2)c1=O	none
CC(C)N1C(=O)c2ccccc2C1C(=O)NC1CCCCCC1 (stereo not drawn)	D2 PAM-1 31
CCOc1ccc(NC(C)=O)cc1[N+](=O)[O-]	none
CC1CCN(CCOc2cc(Cl)ccc2Cl)CC1	D2 antagonist 72
CCOC(=O)c1[nH]c2ccc(F)cc2c1NC(=O)CCN1CCOCC1	none
CCC(C(=O)OCC(=O)C1(O)CCC2C3CCC4=CC(=O)CCC4(C)C3C(O)CC21C)C(C)C (stereo not drawn)	D2 PAM-2 55.6 (no result: D2 PAM-1, D2 antagonist, D2 ag-2)
COc1ccc(C(=O)NCC2OCCc3ccccc32)cc1OC (stereo not drawn)	none
COc1ccc(CCNC(=O)c2ccc3c(c2)N(Cc2c(F)cccc2Cl)C(=O)CS3)cc1OC	none (no result: D2 PAM-2, D2 antagonist, D2 ag-1)
CC1(C)OC2OC(C(=O)N/N=C/c3ccccc3F)C3OC(C)(C)OC3C2O1 (stereo not drawn)	none
CCN(CC)CCNC(=O)C1CCN(c2cc(C)nc3c(-c4ccc(Cl)cc4)c(C)nn23)CC1	none (no result: D2 PAM-2, D2 antagonist, D2 ag-1)
COc1ccc2nc(NC(=O)C3CC(=O)N(c4ccccc4)C3)sc2c1 (stereo not drawn)	D2 antagonist 31
CC1=CS(=O)(=O)CC1Sc1nc2ccccc2[nH]1 (stereo not drawn)	D2 antagonist 38
COC(=O)c1ccccc1NC(=O)c1ncoc1-c1ccco1	none (no result: D2 PAM-2, D2 antagonist, D2 ag-1)
CCc1ccc(CNC(=O)C2Cc3cc(S(=O)(=O)N4CCCCCC4)ccc3N2C(C)=O)cc1 (stereo not drawn)	none (no result: D2 PAM-2, D2 antagonist, D2 ag-1)
O=C(CCCN1CCOC(c2ccccc2)C1)c1ccc(F)cc1 (stereo not drawn)	D2 antagonist 49
COc1ccccc1/C=C/CN1CCC(Oc2ccc(C(=O)N3CCCC3)cc2)CC1	D2 antagonist 47.1
N=c1c(S(=O)(=O)c2ccccc2)cc2c(=O)n3ccccc3nc2n1Cc1cccnc1	D2 antagonist 44
COc1ccc(-c2cc(C(F)(F)F)n3nc(C(=O)NCC45CC6CC(CC(C6)C4)C5)cc3n2)cc1	none (no result: D2 PAM-2, D2 antagonist, D2 ag-1)
Cc1nn(C)c(C(=O)NCc2ccc(Cl)cc2)c1Cl	D2 antagonist 44.4
O=C(CCN1CCCO1)N1CCCC(N2CCN(c3ccccc3F)CC2)C1 (stereo not drawn)	none
CCOc1ccc(C(=O)Oc2cc(C)[nH]c(=O)c2[N+](=O)[O-])cc1	none
COc1ccc(C2Nc3ccc(Br)cc3C(c3ccccc3)N2CC(=O)O)cc1 (stereo not drawn)	D2 antagonist 61
O=C(c1cc(Br)ccc1OC(F)F)N1CCN2CCCC2C1 (stereo not drawn)	D2 antagonist 33
CC1CC(OCC(O)CN2CCOCC2)CC(C)(C)C1 (stereo not drawn)	D2 antagonist 46
Cc1cccc(CCN=c2c([N+](=O)[O-])nn(-c3ccccc3)n2O)c1	none
ONC(=Nc1ccc(Cl)cc1)c1ccc(Cl)cc1	none
CCCCOc1ccc2c(C)cc(=O)oc2c1OCCCC	D2 antagonist 43
Cc1nc(Nc2cccc(O)c2)c2oc3ccccc3c2n1	D2 antagonist 33
CCOC(=O)c1ccc(NC(=O)CN2C(=O)CC(c3ccc(C)c(C)c3)=Nc3ccccc32)cc1	none (no result: D2 PAM-2, D2 antagonist, D2 ag-1)
CCOc1ccc(CNC(=O)C2CCN(S(=O)(=O)c3cn(C)cn3)CC2)cc1	none (no result: D2 PAM-2, D2 antagonist, D2 ag-1)
Cc1nc2ccc(S(=O)(=O)NC(C(=O)NCc3ccco3)C(C)C)cc2s1 (stereo not drawn)	D2 antagonist 31
COc1cc(C(=O)NC(C)c2ccc(-n3ccnc3)cc2)cc(OC)c1C (stereo not drawn)	D2 PAM-1 31.4
c1c(C2CCCCC2)n[nH]c1CN1CCCCC1	D2 antagonist 40.1
Cc1ccc(NC(=O)Cn2c(-c3nonc3N)nc3ccccc32)c(Br)c1	none (no result: D2 PAM-2, D2 antagonist, D2 ag-1)
Cc1ccc(NC(=O)c2ccc(OCc3c(C)noc3C)cc2)nc1	D2 antagonist 34
C=CCn1c(SCn2nnc3ccccc3c2=O)nnc1-c1ccc(Br)cc1	D2 PAM-1 36.1
Cc1cc(C)c(C#N)c(N2CCN(CCOc3ccc(Cl)cc3)CC2)n1	D2 antagonist 121.1
N#CC1=C(N)Oc2cc(O)c(Cl)cc2C1c1ccccc1F (stereo not drawn)	D2 ag-2 44.1
Cc1c(Cl)cccc1-n1ncc(C(=O)NC2CCCC2)c1C1CCN(C(=O)OC(C)(C)C)CC1	none (no result: D2 PAM-2, D2 antagonist, D2 ag-1)
COc1ccc(C(=O)N(Cc2sccc2C)C2CCS(=O)(=O)C2)cc1 (stereo not drawn)	D2 antagonist 38
COc1ccc(C(=O)Nc2ccccc2-c2nc(-c3ccc(OC)cc3)no2)cc1	none (no result: D2 PAM-2, D2 antagonist, D2 ag-1)
O=C(O)c1cccc(CN2C(=O)S/C(=C/c3cccc([N+](=O)[O-])c3)C2=O)c1	D2 antagonist 33.6
O=C(c1cccc(F)c1F)N1CCCc2ccccc21	none
Cc1ccc(Nc2nc(N)c([N+](=O)[O-])c(N3CCOCC3)n2)cc1C	none
Cc1sc2nc(CSCC(=O)Nc3c(F)cccc3F)[nH]c(=O)c2c1C	none

Bioassay records: PubChem BioAssay, National Center for Advancing Translational Sciences (NCATS)
